Laboratory results: the supplement of paper PMC10849652
Of roughly 8,800 targets only a part is listed; those with a hit were picked by preference. About 0.5% of all pairs of compound and target were hits. Values without a mark were called inactive.

These targets were tested with CC[C@@H]1C(=O)N(C)c2cnc(Nc3ccc(C(=O)N[C@H]4CC[C@H](N5CCN(CC6CC6)CC5)CC4)cc3OC)nc2N1C(C)C [volasertib] (assay: log2 fold change, soluble protein after heating vs DMSO (PISA); higher = thermal stabilisation; K562 lysate, 10 uM; active = over 0.2 and 3.5 SD of the protein, either way, in both replicates (recomputed)).
In short: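 Pellets of K562 cells were dounce-homogenised in PBS pH 7.4 with 1 mM MgCl2, and the crude extract was held at 1 mg/mL protein for a 30 min treatment with 10 μM compound. Aliquots were heated for 3 min over 48°C-58°C and pooled before NP-40 was added to 0.5% at 4°C. The supernatant from 21,000xg for 90 min was quantified by TMTpro 16plex LC-MS/MS with channel sums equalised. Values are reported from duplicates as log-two fold change in thermal stability relative to solvent controls.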

UniProt O15357, sequence (O15357 whole entry, looked up): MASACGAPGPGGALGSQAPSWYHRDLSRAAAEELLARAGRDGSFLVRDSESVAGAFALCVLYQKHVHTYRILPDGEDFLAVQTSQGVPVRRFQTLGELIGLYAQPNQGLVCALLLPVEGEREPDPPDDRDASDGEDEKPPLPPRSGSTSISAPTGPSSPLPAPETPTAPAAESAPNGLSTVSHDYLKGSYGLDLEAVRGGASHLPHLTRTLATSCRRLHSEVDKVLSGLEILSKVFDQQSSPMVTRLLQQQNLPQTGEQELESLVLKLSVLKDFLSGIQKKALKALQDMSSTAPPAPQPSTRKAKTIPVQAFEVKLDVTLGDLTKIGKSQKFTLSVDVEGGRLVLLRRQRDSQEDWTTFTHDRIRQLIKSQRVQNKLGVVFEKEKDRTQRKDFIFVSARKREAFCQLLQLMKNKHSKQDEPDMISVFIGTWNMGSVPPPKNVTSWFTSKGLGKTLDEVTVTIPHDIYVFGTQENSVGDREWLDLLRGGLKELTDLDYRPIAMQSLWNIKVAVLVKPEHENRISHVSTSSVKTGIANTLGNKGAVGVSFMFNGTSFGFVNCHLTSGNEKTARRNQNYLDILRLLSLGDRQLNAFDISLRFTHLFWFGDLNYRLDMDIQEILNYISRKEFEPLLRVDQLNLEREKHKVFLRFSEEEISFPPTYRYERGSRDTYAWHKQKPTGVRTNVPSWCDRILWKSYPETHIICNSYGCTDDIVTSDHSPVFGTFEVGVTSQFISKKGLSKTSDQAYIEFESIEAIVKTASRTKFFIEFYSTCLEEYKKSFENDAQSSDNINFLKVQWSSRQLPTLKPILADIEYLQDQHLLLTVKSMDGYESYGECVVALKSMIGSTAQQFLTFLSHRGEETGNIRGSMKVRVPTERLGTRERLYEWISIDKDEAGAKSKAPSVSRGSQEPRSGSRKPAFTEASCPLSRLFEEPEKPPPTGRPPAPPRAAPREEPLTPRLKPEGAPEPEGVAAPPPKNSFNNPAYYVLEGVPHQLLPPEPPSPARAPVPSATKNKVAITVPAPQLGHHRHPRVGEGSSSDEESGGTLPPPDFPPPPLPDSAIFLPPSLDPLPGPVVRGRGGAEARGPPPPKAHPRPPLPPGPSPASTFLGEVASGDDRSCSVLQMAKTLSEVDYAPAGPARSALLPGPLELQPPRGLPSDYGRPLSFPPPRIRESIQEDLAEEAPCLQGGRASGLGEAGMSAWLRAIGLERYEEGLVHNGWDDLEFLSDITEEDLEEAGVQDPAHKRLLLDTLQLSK
UniProt Q9BUE6, sequence (Q9BUE6 whole entry, looked up): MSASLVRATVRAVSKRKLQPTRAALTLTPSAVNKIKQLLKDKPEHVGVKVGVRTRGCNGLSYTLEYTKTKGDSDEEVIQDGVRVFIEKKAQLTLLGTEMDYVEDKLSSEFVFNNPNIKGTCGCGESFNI
UniProt Q9NVH2, sequence (Q9NVH2 whole entry, looked up): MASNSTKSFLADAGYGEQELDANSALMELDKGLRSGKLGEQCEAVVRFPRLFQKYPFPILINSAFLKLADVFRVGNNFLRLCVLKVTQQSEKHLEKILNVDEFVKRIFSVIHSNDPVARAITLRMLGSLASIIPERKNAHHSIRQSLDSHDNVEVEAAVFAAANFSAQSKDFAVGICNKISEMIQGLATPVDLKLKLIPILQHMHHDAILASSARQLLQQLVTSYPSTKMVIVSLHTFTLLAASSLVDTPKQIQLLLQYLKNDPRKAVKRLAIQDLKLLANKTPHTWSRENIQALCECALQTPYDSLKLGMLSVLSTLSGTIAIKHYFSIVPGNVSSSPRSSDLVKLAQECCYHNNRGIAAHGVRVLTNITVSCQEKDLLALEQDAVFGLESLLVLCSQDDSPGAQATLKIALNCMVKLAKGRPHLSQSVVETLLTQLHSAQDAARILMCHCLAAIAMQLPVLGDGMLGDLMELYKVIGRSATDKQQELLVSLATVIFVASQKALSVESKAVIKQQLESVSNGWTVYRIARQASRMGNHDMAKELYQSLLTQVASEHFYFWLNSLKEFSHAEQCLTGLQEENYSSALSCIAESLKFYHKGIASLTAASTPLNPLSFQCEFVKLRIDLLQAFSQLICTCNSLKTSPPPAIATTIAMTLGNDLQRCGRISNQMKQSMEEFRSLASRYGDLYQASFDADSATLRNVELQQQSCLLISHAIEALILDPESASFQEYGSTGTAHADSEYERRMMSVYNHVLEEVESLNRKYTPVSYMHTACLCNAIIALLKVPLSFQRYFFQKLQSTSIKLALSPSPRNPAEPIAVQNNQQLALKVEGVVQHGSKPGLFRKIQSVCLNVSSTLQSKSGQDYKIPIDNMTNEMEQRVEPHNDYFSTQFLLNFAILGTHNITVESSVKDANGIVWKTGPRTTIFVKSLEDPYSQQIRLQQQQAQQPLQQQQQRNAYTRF
UniProt P04792, sequence (P04792 whole entry, looked up): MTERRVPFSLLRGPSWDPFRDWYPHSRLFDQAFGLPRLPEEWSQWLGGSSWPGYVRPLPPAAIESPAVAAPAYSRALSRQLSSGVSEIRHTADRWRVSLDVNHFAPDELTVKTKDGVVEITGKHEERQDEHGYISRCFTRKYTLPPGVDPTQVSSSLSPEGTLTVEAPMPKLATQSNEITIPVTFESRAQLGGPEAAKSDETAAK
UniProt P49448, sequence (P49448 whole entry, looked up): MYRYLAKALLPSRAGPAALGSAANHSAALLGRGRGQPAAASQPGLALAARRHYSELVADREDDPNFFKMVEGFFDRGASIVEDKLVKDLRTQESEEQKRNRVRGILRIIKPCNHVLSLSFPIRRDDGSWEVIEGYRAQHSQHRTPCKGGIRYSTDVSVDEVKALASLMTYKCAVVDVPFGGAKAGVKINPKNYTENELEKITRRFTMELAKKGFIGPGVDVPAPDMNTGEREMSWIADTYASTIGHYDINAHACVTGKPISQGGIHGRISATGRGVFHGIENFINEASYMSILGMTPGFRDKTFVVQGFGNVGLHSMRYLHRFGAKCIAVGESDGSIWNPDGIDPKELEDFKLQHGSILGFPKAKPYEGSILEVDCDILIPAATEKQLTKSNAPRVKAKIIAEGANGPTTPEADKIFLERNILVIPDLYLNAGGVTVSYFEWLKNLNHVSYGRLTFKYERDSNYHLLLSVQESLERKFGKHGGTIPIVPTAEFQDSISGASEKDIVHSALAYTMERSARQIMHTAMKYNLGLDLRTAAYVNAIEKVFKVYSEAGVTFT
UniProt P41229, sequence (P41229 whole entry, looked up): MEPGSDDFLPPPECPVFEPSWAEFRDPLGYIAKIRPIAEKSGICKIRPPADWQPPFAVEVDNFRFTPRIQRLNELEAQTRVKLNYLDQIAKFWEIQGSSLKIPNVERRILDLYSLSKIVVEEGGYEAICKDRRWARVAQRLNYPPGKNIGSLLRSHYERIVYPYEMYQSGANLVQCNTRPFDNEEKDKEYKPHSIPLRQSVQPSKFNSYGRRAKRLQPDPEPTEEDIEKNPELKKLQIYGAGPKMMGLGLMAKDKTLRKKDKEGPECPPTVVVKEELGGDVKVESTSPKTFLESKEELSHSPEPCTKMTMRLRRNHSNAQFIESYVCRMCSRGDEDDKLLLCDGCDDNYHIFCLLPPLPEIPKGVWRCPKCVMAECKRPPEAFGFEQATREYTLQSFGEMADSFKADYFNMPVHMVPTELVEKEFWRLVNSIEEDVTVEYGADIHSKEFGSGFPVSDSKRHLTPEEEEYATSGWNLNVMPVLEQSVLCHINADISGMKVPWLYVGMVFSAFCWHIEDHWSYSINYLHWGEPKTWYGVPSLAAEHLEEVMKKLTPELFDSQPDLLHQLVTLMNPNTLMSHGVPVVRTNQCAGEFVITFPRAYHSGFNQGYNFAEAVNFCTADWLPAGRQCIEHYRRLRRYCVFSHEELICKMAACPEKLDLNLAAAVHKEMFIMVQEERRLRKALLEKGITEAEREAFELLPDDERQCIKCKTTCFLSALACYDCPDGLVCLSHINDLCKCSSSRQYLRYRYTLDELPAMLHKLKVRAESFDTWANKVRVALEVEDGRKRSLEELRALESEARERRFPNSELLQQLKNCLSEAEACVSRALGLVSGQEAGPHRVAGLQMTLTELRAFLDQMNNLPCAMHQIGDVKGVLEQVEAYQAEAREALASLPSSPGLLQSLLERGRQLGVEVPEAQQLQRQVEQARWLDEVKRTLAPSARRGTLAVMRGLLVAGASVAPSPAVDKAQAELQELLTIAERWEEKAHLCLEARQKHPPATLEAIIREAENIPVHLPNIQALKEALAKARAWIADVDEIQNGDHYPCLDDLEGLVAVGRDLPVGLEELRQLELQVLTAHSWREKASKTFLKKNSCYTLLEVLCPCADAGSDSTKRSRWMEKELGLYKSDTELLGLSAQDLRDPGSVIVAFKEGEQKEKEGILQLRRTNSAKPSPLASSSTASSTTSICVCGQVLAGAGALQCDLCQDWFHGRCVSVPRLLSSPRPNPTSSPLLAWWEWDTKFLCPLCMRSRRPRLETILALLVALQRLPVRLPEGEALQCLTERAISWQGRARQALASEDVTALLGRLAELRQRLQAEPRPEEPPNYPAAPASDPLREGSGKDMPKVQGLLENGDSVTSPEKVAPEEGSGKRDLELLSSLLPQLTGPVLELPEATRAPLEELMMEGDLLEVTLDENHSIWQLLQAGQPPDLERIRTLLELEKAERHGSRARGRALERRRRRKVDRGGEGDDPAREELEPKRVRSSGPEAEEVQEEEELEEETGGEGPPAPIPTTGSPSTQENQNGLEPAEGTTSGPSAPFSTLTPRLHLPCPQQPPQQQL
UniProt P15104, sequence (P15104 whole entry, looked up): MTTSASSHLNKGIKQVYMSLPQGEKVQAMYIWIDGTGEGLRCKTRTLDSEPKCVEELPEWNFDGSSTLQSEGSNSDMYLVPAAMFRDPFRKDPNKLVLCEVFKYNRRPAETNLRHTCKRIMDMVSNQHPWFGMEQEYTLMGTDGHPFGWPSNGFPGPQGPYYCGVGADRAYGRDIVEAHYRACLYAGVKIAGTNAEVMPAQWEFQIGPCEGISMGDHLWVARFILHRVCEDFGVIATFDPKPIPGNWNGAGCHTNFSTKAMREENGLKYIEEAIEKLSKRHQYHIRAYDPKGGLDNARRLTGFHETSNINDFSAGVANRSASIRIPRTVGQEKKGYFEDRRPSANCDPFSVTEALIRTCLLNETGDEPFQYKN

| Target | log2 fold change |
| --- | --- |
| GLYR1 (UniProt Q49A26) | -0.005 |
| HMGCS1 (UniProt Q01581) | -0.017 |
| GSTM4 (UniProt Q03013) | 0.03 |
| KARS1 (UniProt Q15046) | -0.026 |
| GTF2H4 (UniProt Q92759) | -0.046 |
| HAUS7 isoform 2 (UniProt Q99871) | -0.06 |
| GSE1 (UniProt Q14687) | -0.026 |
| INTS10 (UniProt Q9NVR2) | -0.088 |
| GMDS (UniProt O60547) | -0.034 |
| HDHD5 (UniProt Q9BXW7) | -0.02 |
| GLUD2 (UniProt P49448) | -0.145 |
| ILKAP (UniProt Q9H0C8) | -0.017 |
| HSPA14 (UniProt Q0VDF9) | -0.043 |
| GLUL (UniProt P15104) | -0.024 |
| GSK3A (UniProt P49840) | -0.01 |
| GRK6 isoform 2 (UniProt P43250) | 0.006 |
| GRK2 (UniProt P25098) | -0.05 |
| KDM5C (UniProt P41229) | 0.004 |

| Target | log2 fold change |
| --- | --- |
| ILK (UniProt Q13418) | -0.072 |
| HLTF (UniProt Q14527) | -0.043 |
| INTS7 (UniProt Q9NVH2) | 0.013 |
| ICAM2 (UniProt P13598) | 0.015 |
| HSP90AA4P (UniProt Q58FG1) | 0.005 |
| HMGB2 (UniProt P26583) | 0.014 |
| HDAC3 (UniProt O15379) | -0.003 |
| GTF3C5 isoform 3 (UniProt Q9Y5Q8) | -0.018 |
| ISY1 isoform 1 (UniProt Q9ULR0) | -0.025 |
| HEATR6 (UniProt Q6AI08) | -0.019 |
| H4C1 (UniProt P62805) | 0.027 |
| ILRUN (UniProt Q9H6K1) | -0.058 |
| ISCA1 isoform 2 (UniProt Q9BUE6) | 0.03 |
| KDM5B isoform 2 (UniProt Q9UGL1) | 0.071 |
| INTS3 (UniProt Q68E01) | -0.017 |
| GSTCD (UniProt Q8NEC7) | -0.05 |
| HSPB1 (UniProt P04792) | -0.02 |
| INPPL1 (UniProt O15357) | -0.047 |
